Measured values published in PubChem BioAssay (NCI).
This is part of a sample that, as a whole, favours compounds with a hit. Of some 79,000 tested, about 15% had one in any assay. Active and inactive are the calls of the source. No stated cut-off is given here; in the data, active means growth inhibition above about 70%; inactive means the rest.

Experiments:
[1] = NCI Yeast Anticancer Drug Screen. Data for the rad50 strain (AID 155);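 further: 0% = growth of vehicle-only cultures of the same strain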; conditions: S. cerevisiae rad50 strain growth inhibition; at 50.0 µM; hits give high values
Outline: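 Genetically altered yeast (DNA repair pathway); compound treatment; growth inhibition vs vehicle ctrl.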

[2] = NCI Yeast Anticancer Drug Screen. Data for the sgs1 mgt1 strain (AID 161);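 further: 0% = growth of cultures given vehicle only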; conditions: S. cerevisiae sgs1 mgt1 strain, at 50.0 µM, hits give high values
Outline: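 Percent growth inhibition was derived by comparing compound-exposed mutant yeast with vehicle-exposed cultures. The strain carries alterations in DNA damage repair.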

[3] = NCI Yeast Anticancer Drug Screen. Data for the cln2 rad14 strain (AID 165);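 further: 0% = growth equal to vehicle treated cultures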; conditions: S. cerevisiae cln2 rad14 strain, at 50.0 µM, hits give high values
Outline: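 Relative to vehicle controls, growth inhibition of compound-treated cln2 rad14 yeast was recorded.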

[4] = NCI Yeast Anticancer Drug Screen. Data for the bub3 strain (AID 167); conditions: S. cerevisiae bub3 mutant strain, at 50.0 µM, hits give high values
Outline: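 Yeast carrying a defined mutation is treated with each compound, and growth is compared with that of vehicle-exposed cells to give inhibition.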

[5] = NCI Yeast Anticancer Drug Screen. Data for the mlh1 rad18 strain (AID 175); conditions: S. cerevisiae mlh1 rad18 strain growth inhibition; at 50.0 µM; hits give high values
Outline: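 Test agents were incubated with a yeast strain of defined genotype (DNA damage repair defect). Inhibition of growth was derived by comparison with vehicle-exposed cultures.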

[6] = NCI Yeast Anticancer Drug Screen. Data for the mec2-1 strain (AID 157); conditions: S. cerevisiae mec2-1 strain, at 50.0 µM, hits give high values
Outline: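 Readout is yeast growth inhibition, normalised to vehicle-treated controls, in the mec2-1 strain exposed to compound.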

Measured: growth inhibition

COc1cc2c(cc1OC)[C@H](C)N1CCc3cc(OC)c(OC)cc3[C@@H]1C2
inactive: [1] 2.1% | [2] 6.65% | [3] 14.3% | [4] 9.45% | [5] -37%

CC(C)/C(=N\[N+](C)(C)C)c1ccccc1
inactive: [6] -22.8% | [2] -21.8% | [3] -3.05% | [4] -22.7% | [5] 5.15%

CN(C)c1ccc(-c2c(C#N)c(N)[nH]c(=S)c2C#N)cc1
inactive: [6] -2.35% | [2] 4.7% | [3] 6.35% | [4] 16.9% | [5] 3.45%

C/C=C/C(=O)OCCC(C)OC(=O)/C=C/C (centres undefined)
inactive: [6] -30.4% | [2] 19.4% | [3] 17.4% | [4] 15.9% | [5] 5.25%

CCCNc1ncnc2ncn(C)c12
inactive: [6] -1.6% | [2] -12.9% | [3] 5.05% | [4] 7.35% | [5] 0.35%

Cc1cc2nc(CCC(=O)O)c(=O)[nH]c2cc1C
inactive: [6] -24.6% | [2] -4.05% | [3] 13.8% | [4] -24% | [5] -28.8%

CCCCCCC(N)(CCCCCC)C(=O)Nn1c(C)ccc1C
inactive: [6] 13.1% | [2] 9.8% | [3] -20.6% | [4] 4.25% | [5] 31.2%

N#Cc1cc2c(cc1C#N)/C(=N\c1cccc(N)n1)N=C2Nc1cccc(N)n1
inactive: [6] 19.1% | [2] 0.2% | [3] 1.25% | [4] 5.8% | [5] 22%

COc1ccc(CCC(C)(O)c2ccccc2)cc1 (centres undefined)
inactive: [6] -1.35% | [2] 11.2% | [3] -1.05% | [4] 41.9% | [5] -2.55%

CC(C)OP(=O)(c1ccccc1)c1ccc2c(c1)OCCOCCOCCOCCO2 (centres undefined)
inactive: [6] -2.2% | [2] 0.75% | [3] 7.05% | [4] -2.1% | [5] 24.7%

COC(=O)/C(=C/c1ccc(OC)cc1)C(C(=O)O)=C1CCCCC1
inactive: [6] 9.95% | [2] 7.35% | [3] 9.75% | [4] 2.25% | [5] -8.9%

Nc1ccc2ccccc2c1N=Nc1ccc(/C=C/c2ccc(N=Nc3c(N)ccc4ccccc34)cc2S(=O)(=O)O)c(S(=O)(=O)O)c1
inactive: [6] 18.2% | [2] 62% | [3] 7.1% | [4] 31.9% | [5] 53.4%

Cc1ccc2c(c1)nc1n2C(c2c(F)cccc2F)SC1 (centres undefined)
inactive: [6] -6.45% | [2] 26.9% | [3] 13.4% | [4] 29.3% | [5] -3.7%

O=C(O)CCc1ccccc1-c1ccccc1C(=O)O
inactive: [6] 1.45% | [2] -2.45% | [3] 8.8% | [4] 0.35% | [5] 31.4%

O=C(O)c1cccc(S(=O)(=O)NN2C(=O)CSC2c2ccccc2)c1 (centres undefined)
inactive: [6] -18.5% | [2] 5.55% | [3] 4.45% | [4] 3.7% | [5] -11.3%

O=C1C(O)=C(c2ccccc2)C(=O)N1Cc1ccccc1
inactive: [6] -4.7% | [2] 4.55% | [3] -39% | [4] 3.4% | [5] -6.6%

CN=C(NN(C)C)c1ccc(NC(=O)c2ccc(C(=O)Nc3ccc(C(=NC)NN(C)C)cc3)cc2)cc1
inactive: [6] 7.65% | [2] 10.8% | [3] 10.1% | [4] -13.8% | [5] 13.9%

CC1C(=O)OCC2=CCN3CCC(OC(=O)C(C)C1(C)O)C23 (centres undefined)
inactive: [6] -15.8% | [2] -3.45% | [3] 8.05% | [4] 0.9% | [5] -32.5%

O=C1CCCN(Cc2ccccc2)C1
inactive: [6] -25.2% | [2] 0.35% | [3] 1.2% | [4] -0.4% | [5] 9.45%

O=C1CCC(=O)N1n1c(Cc2ccc(Cl)cc2)n[nH]c1=O
inactive: [6] 8.5% | [2] 19.1% | [3] 4.85% | [4] 12.8% | [5] -44.6%

CCCCC/C(C)=N\O
inactive: [6] 3.8% | [2] 3.35% | [3] -13.6% | [4] -7.15% | [5] 13.2%

CCOC(=O)c1ccc(-c2ccccc2)cc1
inactive: [6] -28.9% | [2] -14.7% | [3] -7.25% | [4] -12.2% | [5] -15.3%

COC(C)CCOC(=O)c1ccc(C(C)C)cc1 (centres undefined)
inactive: [6] 8% | [2] 10.2% | [3] -21.7% | [4] 8.75% | [5] 1.65%

CC1=C(C(=O)Nc2ccccc2)C(c2ccc(C3C(C(=O)Nc4ccccc4)=C(C)NC(C)=C3C(=O)Nc3ccccc3)cc2)C(C(=O)Nc2ccccc2)=C(C)N1
active: [6] 71.6% | [4] 82.5% | [5] 84.8%
inactive: [2] 53% | [3] 41.5%

CCOC(=O)C(C#N)C1=CC(=O)C(=O)c2ccc(O)cc21 (centres undefined)
inactive: [6] -7.65% | [2] -1.15% | [3] 27% | [4] 16.6% | [5] 0.45%

O=C1c2ccccc2OCC1/C=N/O (centres undefined)
inactive: [6] -24.1% | [2] -26.4% | [3] 32.2% | [4] -34.1% | [5] -10.8%

CC(CC(C)(C)C)C(=O)NC(N)=O (centres undefined)
inactive: [6] -4.05% | [2] -7.95% | [3] -0.6% | [4] 8.65% | [5] 7.6%

CC(C)CC(=O)NC(Nc1ccc(S(=O)(=O)Nc2ncccn2)cc1)(C(F)(F)F)C(F)(F)F
inactive: [6] -9.95% | [2] 14.3% | [3] 20.6% | [4] -5.8%

Oc1c(Cl)cc(Cl)cc1/C=N/c1nc(-c2ccc(Cl)cc2)cs1
inactive: [6] 26.1% | [2] 61.3% | [3] 28.1% | [4] 38.8% | [5] 35%

COc1ccc(N2C=Nn3c(nc4sc(C)c(C)c4c3=O)C2)cc1
inactive: [6] 12.9% | [2] 20.9% | [3] -12.3% | [4] 12.9% | [5] -1%

O=C1c2cc3c(cc2C(=O)c2ncccc21)CCCC3
active: [4] 71.1% | [5] 76.1%
inactive: [6] 48.4% | [2] 62.1% | [3] 10.3%

O=C1CC2CC1C1CC(Br)C(Br)C21 (centres undefined)
inactive: [6] -17.3% | [2] -8.8% | [3] -4.85% | [4] -15.7% | [5] -1.1%

CCCCCCOc1ccc(OCCCC[N+]2(CC)CCCCC2)cc1
inactive: [3] 46.5%
active: [6] 87.8% | [2] 73.7% | [4] 90.8% | [5] 90.8%

Cn1c(=O)c2ncn(Cc3ccccc3)c2n(C)c1=O
inactive: [6] 4.4% | [2] 0.85% | [3] 0.75% | [4] -7.75% | [5] 13.2%

CCCOc1ccc(/C=C\c2cc(OC)c(OC)c(OC)c2)cc1
inactive: [6] 3.9% | [2] -2.05% | [3] 3.4% | [4] 10.1% | [5] 43.5%

O=C1/C(=C/c2ccccc2)SC(=S)N1C1OC(CO)C(O)C(O)C1O (centres undefined)
inactive: [6] 11.8% | [2] -8.4% | [3] 8.95% | [4] -3.95% | [5] 6.9%

C=CC(O)C1OC2OC(C)(C)OC2C2OC(C)(C)OC12 (centres undefined)
inactive: [6] 13.2% | [2] 2.7% | [3] -32.8% | [4] 21.4% | [5] 5.45%

CC(=O)NCCNC(=O)c1ccc(C)c(OCc2ccccc2)c1[N+](=O)[O-]
inactive: [6] 11.7% | [2] -1% | [3] -26.2% | [4] -1.6% | [5] 4.45%

CC(=O)NNc1nc(C)c(C(=O)/C=C/c2ccc(Cl)cc2)s1
inactive: [6] 12.7% | [2] 21.7% | [3] 27.4% | [4] 19% | [5] 30.2%

CSC(=NCCCCN=C(NS(=O)(=O)c1ccc(Cl)cc1)SC)NS(=O)(=O)c1ccc(Cl)cc1
inactive: [6] -27% | [2] -16.9% | [3] 13.9% | [4] -8.8% | [5] -11.2%

CSc1nc(-c2ccccc2)c2c(n1)-c1ccccc1CC2
inactive: [6] -6.1% | [2] 3.05% | [3] -2.4% | [4] 17.9% | [5] -2.35%
